Experimental data from PubChem BioAssay (NCATS).
Records with an inconclusive call do not appear. A call without a number means that no potency is given here. Values without a mark were called inactive. Activity calls are given as the source filed them. Unless noted, the call rests on the fitted dose curve; in most records, active means well fitted curve in the direction sought with a large enough effect; inconclusive means small, poorly fitted or top-dose-only effect, or another doubt; inactive means no such curve, though single readings can be large; an effect the other way counts as inactive or inconclusive.

Assays:
[1] = molecular target: Voltage-gated inwardly rectifying potassium channel KCNH2 (Homo sapiens) (UniProt Q12809); assay: qHTS Assay for Small Molecule Inhibitors of the Human hERG Channel Activity (AID 588834);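 further: lower thallium flux fluorescence means stronger hERG block; nearly all actives have a fitted effect of over 50% in size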; further: potency means the concentration at half of the fitted maximal effect
Voltage-gated inwardly rectifying potassium channel KCNH2 (Homo sapiens), sequence (Q12809 whole entry, looked up): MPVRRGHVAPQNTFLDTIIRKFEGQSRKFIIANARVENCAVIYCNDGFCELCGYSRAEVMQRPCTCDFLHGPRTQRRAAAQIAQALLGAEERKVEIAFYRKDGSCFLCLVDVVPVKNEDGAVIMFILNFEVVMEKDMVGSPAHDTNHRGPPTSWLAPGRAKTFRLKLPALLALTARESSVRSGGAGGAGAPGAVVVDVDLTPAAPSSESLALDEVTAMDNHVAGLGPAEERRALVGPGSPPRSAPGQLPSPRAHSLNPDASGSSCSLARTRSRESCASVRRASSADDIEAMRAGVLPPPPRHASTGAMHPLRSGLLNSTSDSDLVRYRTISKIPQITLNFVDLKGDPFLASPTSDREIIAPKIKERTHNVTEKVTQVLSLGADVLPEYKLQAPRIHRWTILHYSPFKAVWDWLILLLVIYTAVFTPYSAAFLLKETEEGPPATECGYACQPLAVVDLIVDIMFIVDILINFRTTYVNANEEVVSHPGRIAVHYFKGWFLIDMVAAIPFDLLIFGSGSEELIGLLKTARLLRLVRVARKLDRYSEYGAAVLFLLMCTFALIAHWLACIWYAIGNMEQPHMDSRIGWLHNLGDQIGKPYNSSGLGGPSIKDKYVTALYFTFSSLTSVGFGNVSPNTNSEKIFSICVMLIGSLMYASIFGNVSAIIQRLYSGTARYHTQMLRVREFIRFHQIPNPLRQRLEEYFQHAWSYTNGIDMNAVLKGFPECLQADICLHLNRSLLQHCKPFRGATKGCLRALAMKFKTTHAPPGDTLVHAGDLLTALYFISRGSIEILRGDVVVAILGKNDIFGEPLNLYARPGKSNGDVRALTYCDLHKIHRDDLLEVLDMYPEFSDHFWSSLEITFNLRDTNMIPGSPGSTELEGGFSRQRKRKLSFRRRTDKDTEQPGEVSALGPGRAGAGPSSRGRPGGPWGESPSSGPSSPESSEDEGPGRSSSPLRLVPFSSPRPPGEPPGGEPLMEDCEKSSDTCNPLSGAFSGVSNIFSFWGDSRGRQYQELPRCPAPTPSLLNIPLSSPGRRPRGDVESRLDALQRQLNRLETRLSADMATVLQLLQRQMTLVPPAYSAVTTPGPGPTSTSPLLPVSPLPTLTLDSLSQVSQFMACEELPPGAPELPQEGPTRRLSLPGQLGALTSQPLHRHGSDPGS
Outline: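 hERG block measured as reduced thallium-dye (FluxOR) fluorescence after stimulation buffer addition, read over 2 min. Cells were hERG-BacMam-transduced U2OS exposed to compound ~10 min […]; concentration-response fitted with Hill equation for AC50.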

[2] = molecular target: Luciferin 4-monooxygenase (Photinus pyralis) (UniProt P08659); assay: Biochemical firefly luciferase enzyme assay for NPC (AID 624030); further: nearly all actives have a fitted effect of over 70% in size; further: potency means the concentration at half of the fitted maximal effect
Luciferin 4-monooxygenase (Photinus pyralis), sequence (P08659 whole entry, looked up): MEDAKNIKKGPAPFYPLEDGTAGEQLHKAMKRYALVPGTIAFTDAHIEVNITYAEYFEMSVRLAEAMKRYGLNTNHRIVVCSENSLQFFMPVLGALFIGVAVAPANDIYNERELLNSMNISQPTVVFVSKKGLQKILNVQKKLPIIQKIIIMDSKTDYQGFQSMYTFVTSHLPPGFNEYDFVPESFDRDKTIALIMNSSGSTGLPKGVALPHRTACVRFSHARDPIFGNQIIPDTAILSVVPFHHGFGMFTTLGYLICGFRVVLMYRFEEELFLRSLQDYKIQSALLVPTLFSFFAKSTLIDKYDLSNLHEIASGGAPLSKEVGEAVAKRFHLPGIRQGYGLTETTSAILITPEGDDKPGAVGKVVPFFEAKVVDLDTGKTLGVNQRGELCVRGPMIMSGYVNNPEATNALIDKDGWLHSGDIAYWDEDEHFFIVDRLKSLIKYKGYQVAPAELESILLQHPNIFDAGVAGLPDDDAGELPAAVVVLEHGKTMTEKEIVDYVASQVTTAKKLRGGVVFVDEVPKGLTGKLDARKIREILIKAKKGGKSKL
Outline: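 Direct inhibition of firefly luciferase enzyme (10 nM final, 50 mM Tris Acetate) assessed by luminescence within 5 minutes. Percent activity scaled between DMSO and PTC124 positive control, with concentration-effect curves classified by fit quality and response.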

[3] = S16 Schwann cell viability assay (CellTiter-Glo assay) (AID 624031);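 further: native untransfected S16 rat Schwann cells; cellular ATP luminescence as a viability measure; series mostly up to about 58 µM; nearly all actives have a fitted effect of over 70% in size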
Outline: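 Cells were seeded at 500-750 per well in phenol red-free DMEM with 10% FBS and left overnight. Compounds or DMSO were pinned in, incubation ran 24 h at 37 °C/5% CO2, then CellTiter-Glo reagent was added and luminescence measured.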

[4] = S16 Schwann cell PMP22 intronic element firefly luciferase assay (AID 624032); further: nearly all actives have a fitted effect of over 30% in size; further: potency means the concentration at half of the fitted maximal effect
Outline: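 Luciferase reporter of PMP22 intronic-element expression in stably transfected S16 rat Schwann cells, read by ONE-Glo luminescence after 24 h compound exposure at 37 C. Activity scaled between DMSO (0%) and positive-control PTC124; concentration-effect curves quality-classified.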

[5] = S16 Schwann cell PMP22 intronic element beta-lactamase assay (AID 624044; calls by dose curve; further: nearly all actives have a fitted effect of over 15% in size)
Outline: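 Beta-lactamase reporter under a PMP22 intronic regulatory element in stable S16 rat Schwann cells; 24 h compound exposure. 460 nm blue signal normalized between DMSO (0%) and potassium clavulanate, with 535 nm FRET tracking viability; curves classed by r2 and response.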

SMILES	Potency [1]	Potency [2]	Potency [3]	Potency [4]	Potency [5]
CNC1(c2ccccc2Cl)CCCCC1=O (centres undefined)	inactive	inactive	inactive	inactive	inactive
CNC(=O)Oc1ccccc1C(=O)Nc1ccccc1	inactive	14.4 µM (active)	–	inactive	inactive
COc1ccc2c3c1O[C@H]1C(=O)CC[C@H]4[C@@H](C2)N(C)CC[C@]314	inactive	inactive	inactive	–	inactive
CC(N)Cc1ccc(O)cc1 (centres undefined)	inactive	inactive	inactive	9.07 µM (active)	inactive
CC(Cc1ccccc1)NC=O (centres undefined)	inactive	inactive	–	inactive	–
CCON=O	inactive	inactive	inactive	inactive	inactive
c1ccc2sc(SNC3CCCCC3)nc2c1	inactive	–	–	inactive	inactive
CC(=O)OC1CN2CCC1CC2 (centres undefined)	inactive	inactive	inactive	–	inactive
CCCC(C)(COC(N)=O)COC(=O)NC1CC1 (centres undefined)	inactive	inactive	inactive	inactive	inactive
NCC(O)c1cccc(O)c1 (centres undefined)	inactive	inactive	–	inactive	–
C/C(=C\c1csc(C)n1)[C@@H]1C[C@@H]2O[C@]2(C)CCC[C@H](C)[C@H](O)[C@@H](C)C(=O)C(C)(C)[C@@H](O)CC(=O)O1	inactive	inactive	–	0.0573 µM (active)	–
CCC(N)Cc1c[nH]c2ccccc12 (centres undefined)	inactive	inactive	–	inactive	inactive
OC(c1ccccc1)(c1ccccc1)C1CN2CCC1CC2 (centres undefined)	3.55 µM (active)	inactive	inactive	–	inactive
C[C@H]1CC[C@@H]2[C@@H](C)[C@H]3[C@H](C[C@H]4[C@@H]5CC=C6CC(O[C@@H]7O[C@H](CO)[C@H](O)[C@H](O[C@@H]8O[C@H](CO)[C@@H](O)[C@H](O)[C@H]8O)[C@H]7O[C@H]7O[C@@H](C)[C@H](O)[C@@H](O)[C@H]7O)CC[C@]6(C)[C@H]5CC[C@]34C)N2C1 (some centres undefined)	inactive	inactive	–	28.7 µM (active)	–
F/C(COc1ccc2c(c1)[nH]c1ccccc12)=C1/CN2CCC1CC2	22.4 µM (active)	–	–	inactive	inactive
CCC1(C)CC(=O)NC(=O)C1	inactive	inactive	inactive	inactive	inactive
CC[N+](C)(CC)CCOC(=O)C(O)(c1ccccc1)c1ccccc1	inactive	inactive	–	–	inactive
C[N+]1(C)CCCCC1COC(=O)C(O)(c1ccccc1)c1ccccc1 (centres undefined)	inactive	inactive	–	inactive	inactive
CCCC(=O)OC(C(Cl)(Cl)Cl)P(=O)(OC)OC (centres undefined)	inactive	inactive	–	inactive	inactive
